# Where “and” joins values, the source holds several entries; their conditions need not be identical. Equal entries are not always repeated. Records with an inconclusive call do not appear. A call without a number means that no potency is given here. Some compounds were tested as several samples or in several runs, with calls that do not always agree. Calls of active or inactive are those of the source. Calls come from the whole dose curve; as a rule, active = well fitted curve in the direction sought with a large enough effect in the repeat runs; inconclusive = weak or mixed curves; inactive = no such curve, though single readings can be large; an effect the other way counts as inactive or inconclusive.
# Key:
# [1] = A CellTox Green Cytotoxicity Assay to monitor cytotoxicity in HEK293 cells - 24 hour (AID 1224875); note: nearly all actives have a fitted effect of over 45% in size; note: potency is the fitted concentration of half-maximal effect; for activity change: series mostly up to about 77 µM
# How it was run: (§1)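 Dead-cell fluorescence measured kinetically: asymmetric cyanine dye, HEK293, 600 cells/well, 5 h settle, 23 nL cpd/DMSO, 37 C, reads 0–40 h every 8 h.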
# [2] = A CellTox Green Cytotoxicity Assay to monitor cytotoxicity in HepG2 cells - 16 hour (AID 1224876); note: nearly all actives have a fitted effect of over 45% in size; note: potency is the fitted concentration of half-maximal effect
# How it was run: (§2)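 First, HepG2 cells (600/well) mixed with reagent were plated; second, after 5 h at 37 C they received compounds via pintool; third, fluorescence was measured at 0 h through 40 h at 8 h intervals.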
# [3] = A CellTox Green Cytotoxicity Assay to monitor cytotoxicity in HepG2 cells - 24 hour (AID 1224878); note: nearly all actives have a fitted effect of over 45% in size; note: potency is the fitted concentration of half-maximal effect
# How it was run: as §2
# [4] = A CellTox Green Cytotoxicity Assay to monitor cytotoxicity in HepG2 cells - 40 hour (AID 1224879); note: nearly all actives have a fitted effect of over 40% in size; note: potency is the fitted concentration of half-maximal effect
# How it was run: as §2
# [5] = A CellTox Green Cytotoxicity Assay to monitor cytotoxicity in HEK293 cells - 32 hour (AID 1224881); note: nearly all actives have a fitted effect of over 40% in size; note: potency is the fitted concentration of half-maximal effect
# How it was run: as §1
# [6] = A CellTox Green Cytotoxicity Assay to monitor cytotoxicity in HepG2 cells - 0 hour (AID 1224882); note: nearly all actives have a fitted effect of over 35% in size; note: potency is the fitted concentration of half-maximal effect
# How it was run: as §2
# [7] = A CellTox Green Cytotoxicity Assay to monitor cytotoxicity in HepG2 cells - 32 hour (AID 1224883); note: nearly all actives have a fitted effect of over 50% in size
# How it was run: as §2
# [8] = A CellTox Green Cytotoxicity Assay to monitor cytotoxicity in HEK293 cells - 8 hour (AID 1224884); note: nearly all actives have a fitted effect of over 35% in size; note: potency is the fitted concentration of half-maximal effect
# How it was run: as §1
# [9] = A CellTox Green Cytotoxicity Assay to monitor cytotoxicity in HEK293 cells - 16 hour (AID 1224888); note: nearly all actives have a fitted effect of over 35% in size; note: potency is the fitted concentration of half-maximal effect
# How it was run: as §1
# [10] = A CellTox Green Cytotoxicity Assay to monitor cytotoxicity in HepG2 cells - 8 hour (AID 1224890); note: nearly all actives have a fitted effect of over 45% in size; note: potency is the fitted concentration of half-maximal effect
# How it was run: as §2
# [11] = qHTS assay to identify small molecule antagonists of the estrogen receptor alpha (ER-alpha) signaling pathway using the BG1 cell line in the presence of 0.1 nM 17-beta-estradiol - cell viability counter screen (AID 1259241); note: nearly all actives have a fitted effect of over 40% in size; note: potency is the fitted concentration of half-maximal effect
# How it was run: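 VM7Luc4E2, 4,000 cells/well, phenol red-free medium + 10% charcoal-stripped FBS; 24 hr plating; cpd + 0.1 nM E2 final, 22 hr 37C/5% CO2; CellTiter-Fluor 30 min, fluorescence.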
# [12] = qHTS RealTime-Glo MT Cell Viability Assay in HEK293 cells - 16 hour (AID 1224872); note: nearly all actives have a fitted effect of over 50% in size; note: potency is the fitted concentration of half-maximal effect; for activity change, negative = cytotoxicity: top concentration of the series differs between compounds
# How it was run: (§3)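 Assay medium contained NanoLuc luciferase plus cell-permeant prosubstrate, added with HEK293 cells at 600 cells/well. After 5 h at 37 C/5% CO2 compounds were added; plates stayed at 37 C for 40 h with serial luminescence reads.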
# [13] = qHTS RealTime-Glo MT Cell Viability Assay in HepG2 cells - 8 hour (AID 1224873); note: nearly all actives have a fitted effect of over 55% in size; note: potency is the fitted concentration of half-maximal effect
# How it was run: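 Real-time viability: cells seeded at 600 per well together with NanoLuc and cell-permeant prosubstrate, compounds added after 5 h incubation. Luminescence tracked at 0, 8, 16, 24, 32 and 40 h of exposure.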
# [14] = qHTS RealTime-Glo MT Cell Viability Assay in HEK293 cells - 40 hour (AID 1224874); settings: RealTime-Glo luminescence; max response: stronger effect = lower value; note: nearly all actives have a fitted effect of over 50% in size; note: potency is the fitted concentration of half-maximal effect
# How it was run: (§4)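 600 HEK293 cells per well, dispensed already mixed with RealTime-Glo MT reagents. Compound dosing came 5 h later. The same wells were read for luminescence at 0, 8, 16, 24, 32 and 40 h of exposure at 37 C.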
# [15] = qHTS RealTime-Glo MT Cell Viability Assay in HepG2 cells - 32 hour (AID 1224877); note: nearly all actives have a fitted effect of over 55% in size; note: potency is the fitted concentration of half-maximal effect
# How it was run: (§5)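 qHTS, HepG2, 600 cells/well, RealTime-Glo (NanoLuc + prosubstrate) added with cells; 5 h preincubation; DMSO compound addition; 37 C; luminescence at 0/8/16/24/32/40 h.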
# [16] = qHTS RealTime-Glo MT Cell Viability Assay in HepG2 cells - 16 hour (AID 1224885); note: nearly all actives have a fitted effect of over 50% in size; note: potency is the fitted concentration of half-maximal effect
# How it was run: as §5
# [17] = qHTS RealTime-Glo MT Cell Viability Assay in HEK293 cells - 24 hour (AID 1224886); note: nearly all actives have a fitted effect of over 50% in size; note: potency is the fitted concentration of half-maximal effect; for activity change, negative = cytotoxicity: top concentration of the series differs between compounds
# How it was run: as §3
# [18] = qHTS RealTime-Glo MT Cell Viability Assay in HEK293 cells - 8 hour (AID 1224887); note: nearly all actives have a fitted effect of over 50% in size; note: potency is the fitted concentration of half-maximal effect; for activity change, negative = cytotoxicity: top concentration of the series differs between compounds
# How it was run: as §4
# [19] = qHTS RealTime-Glo MT Cell Viability Assay in HEK293 cells - 0 hour (AID 1224880)
# How it was run: as §4
# [20] = qHTS RealTime-Glo MT Cell Viability Assay in HepG2 cells - 0 hour (AID 1224889); note: nearly all actives have a fitted effect of over 50% in size
# How it was run: as §5
smiles,measurement,setting,value
COc1ccc(CN(CCN(C)C)c2ccccn2)cc1,Potency,[1],inactive
same,Potency,[2],inactive
same,Potency,[3],inactive
same,Potency,[4],inactive
same,Potency,[5],inactive
same,Potency,[6],inactive
same,Potency,[7],inactive
same,Potency,[8],inactive
same,Potency,[9],inactive
same,Potency,[10],inactive
same,Potency,[11],inactive
C1CCC(C(CC2CCCCN2)C2CCCCC2)CC1 (stereo unspecified),Potency,[12],19 µM (active)
same,Potency,[13],21.3 µM (active)
same,Potency,[14],10.7 µM (active)
same,Potency,[1],21.3 µM (active)
same,Potency,[15],5.35 µM (active)
same,Potency,[3],9.52 µM (active)
same,Potency,[4],5.35 µM (active)
same,Potency,[5],19 µM (active)
same,Potency,[6],inactive
same,Potency,[8],26.8 µM (active)
same,Potency,[16],8.49 µM (active)
same,Potency,[17],16.9 µM (active)
same,Potency,[18],23.9 µM (active)
same,Potency,[9],23.9 µM (active)
same,Potency,[10],23.9 µM (active)
same,Potency,[11],inactive
Nc1ccc2c(c1)CN1C(=O)c3ccccc3C1=N2,"viability change, negative = cytotoxic",[13],-9.67% [at 15.8 µM] (inactive)
same,Potency,[14],3.69 µM (active)
same,Potency,[1],10.4 µM (active)
same,Potency,[2],10.4 µM (active)
same,"activity change, negative = cytotoxic",[15],-0.629% [at 15.8 µM] (inactive)
same,Potency,[3],10.4 µM (active)
same,Potency,[4],10.4 µM (active)
same,"activity change, negative = cytotoxicity",[19],5.64% [at 15.8 µM] (inactive)
same,Potency,[5],10.4 µM (active)
same,Potency,[6],10.4 µM (active)
same,Potency,[8],10.4 µM (active)
same,"activity change, negative = cytotoxic",[16],-5.66% [at 15.8 µM] (inactive)
same,Potency,[17],9.28 µM (active)
same,Potency,[9],10.4 µM (active)
same,Potency,[10],10.4 µM (active)
COc1ccc(C(Cl)=C(c2ccc(OC)cc2)c2ccc(OC)cc2)cc1,Potency,[12],inactive
same,max response,[14],-17.7% (inactive)
same,Potency,[1],inactive
same,Potency,[15],inactive
same,Potency,[3],inactive
same,Potency,[4],inactive
same,Potency,[19],inactive
same,Potency,[5],inactive
same,Potency,[6],inactive
same,Potency,[7],inactive
same,Potency,[8],inactive and 43.6 µM (active)
same,Potency,[16],inactive
same,Potency,[17],inactive
same,Potency,[18],inactive
same,Potency,[9],inactive
same,Potency,[20],inactive
same,Potency,[10],inactive
same,Potency,[11],inactive
O=C(O)c1ccccc1,Potency,[12],inactive
same,Potency,[13],inactive
same,Potency,[1],inactive
same,Potency,[2],inactive
same,Potency,[15],inactive
same,Potency,[3],inactive
same,Potency,[4],inactive
same,Potency,[19],inactive
same,Potency,[5],inactive
same,Potency,[6],inactive
same,Potency,[7],inactive
same,Potency,[8],inactive
same,Potency,[16],inactive
same,Potency,[17],inactive
same,Potency,[18],inactive
same,Potency,[9],inactive
same,Potency,[10],inactive
same,Potency,[11],inactive
CC(=O)C(=O)O,Potency,[12],inactive
same,Potency,[13],inactive
same,max response,[14],-1.91% (inactive) and -9.51% (inactive) and -2.01% (inactive)
same,Potency,[1],inactive
same,Potency,[15],inactive
same,Potency,[3],inactive
same,Potency,[4],inactive
same,Potency,[19],inactive
same,Potency,[5],inactive
same,Potency,[6],inactive
same,Potency,[8],inactive
same,Potency,[16],inactive
same,Potency,[17],inactive
same,Potency,[18],inactive
same,Potency,[9],inactive
same,Potency,[10],inactive
same,Potency,[11],inactive
C1=CC2C3C=CC(C3)C2C1 (stereo unspecified),Potency,[12],inactive
same,Potency,[13],inactive
same,max response,[14],0.978% (inactive)
same,Potency,[15],inactive
same,Potency,[3],inactive
same,Potency,[4],inactive
same,Potency,[19],inactive
same,Potency,[6],inactive
same,Potency,[7],inactive
same,Potency,[8],54 µM (active)
same,Potency,[16],inactive
same,Potency,[17],inactive
same,Potency,[18],inactive
same,Potency,[20],inactive
same,Potency,[10],inactive
same,Potency,[11],inactive
NS(=O)(=O)O,Potency,[12],inactive
same,Potency,[13],inactive
same,max response,[14],0.202% (inactive) [middle of 4 runs]
same,Potency,[1],inactive
same,Potency,[15],inactive
same,Potency,[3],inactive
same,Potency,[4],inactive
same,Potency,[19],inactive
same,Potency,[5],inactive
same,Potency,[6],inactive
same,Potency,[8],inactive
same,Potency,[16],inactive
same,Potency,[17],inactive
same,Potency,[18],inactive
same,Potency,[9],inactive
same,Potency,[10],inactive
same,Potency,[11],inactive
CC1(C)S[C@@H]2[C@H](NC(=O)[C@H](N)c3ccccc3)C(=O)N2[C@H]1C(=O)O,Potency,[1],inactive
same,Potency,[3],inactive
same,Potency,[4],inactive
same,Potency,[5],inactive
same,Potency,[6],inactive
same,Potency,[8],inactive
same,Potency,[9],inactive
same,Potency,[10],inactive
same,Potency,[11],inactive
COc1cccc(O)c1O,Potency,[12],inactive
same,Potency,[13],inactive
same,Potency,[1],inactive
same,Potency,[15],inactive
same,Potency,[3],inactive
same,Potency,[4],inactive
same,Potency,[19],inactive
same,Potency,[5],inactive
same,Potency,[6],inactive
same,Potency,[7],inactive
same,Potency,[8],inactive
same,Potency,[16],inactive
same,Potency,[9],inactive
same,Potency,[10],inactive
CCCCC(CC)C(=O)O (stereo unspecified),Potency,[12],inactive
same,Potency,[13],inactive
same,Potency,[1],inactive
same,Potency,[15],inactive
same,Potency,[3],inactive
same,Potency,[4],inactive
same,Potency,[19],inactive
same,Potency,[5],inactive
same,Potency,[6],inactive
same,Potency,[8],inactive
same,Potency,[16],inactive
same,Potency,[17],inactive
same,Potency,[18],inactive
same,Potency,[9],inactive
same,Potency,[10],inactive
same,Potency,[11],inactive
Nc1ccc([N+](=O)[O-])cc1O,Potency,[12],inactive
same,Potency,[13],inactive
same,Potency,[1],inactive
same,Potency,[2],inactive
same,Potency,[15],inactive
same,Potency,[3],inactive
same,Potency,[4],inactive
same,Potency,[19],inactive
same,Potency,[5],inactive
same,Potency,[6],inactive
same,Potency,[7],inactive
same,Potency,[8],inactive
same,Potency,[16],inactive
same,Potency,[17],inactive
same,Potency,[18],inactive
same,Potency,[9],inactive
same,Potency,[20],inactive
same,Potency,[10],inactive
same,Potency,[11],61.1 µM (active)
